F508del corr: CFTR F508del correction in bronchial cells; activity (quench increase), % at 7.58 µM; AID 720511; CFBE cells, YFP halide quenching; stimulated with forskolin plus potentiator P3; % fluorescence drop versus neutral controls; hit rate 0.36% among 350,000;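 active = mean added fluorescence quench of at least 8% versus neutral control, with both replicates also reaching 8%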;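 note: cells transiently co-express mutant CFTR-F508del with the halide-sensitive YFP; corrector assay measuring rescue of mutant channel to the surface after 24 h compound exposure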
Casp6 inh: blocks human caspase-6 cleavage activity; AID 686996; purified caspase-6, Z-VEID-R110 cleavage fluorescence; hit rate 0.53% among 350,000; inhibition, % at 12.5 µM;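 active = mean inhibition across replicates at least about 35%, with every replicate also reaching that limit, limit read from the data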;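 note: 0% = median of neutral control wells and 100% = no fluorescence left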
Target sequence (P55212 24-179 limits assumed): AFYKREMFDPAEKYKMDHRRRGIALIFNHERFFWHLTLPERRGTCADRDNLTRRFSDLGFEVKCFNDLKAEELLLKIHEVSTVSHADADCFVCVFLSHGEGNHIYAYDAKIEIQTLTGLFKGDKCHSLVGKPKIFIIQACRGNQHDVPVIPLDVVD
Target sequence (P55212 194-293 limits assumed): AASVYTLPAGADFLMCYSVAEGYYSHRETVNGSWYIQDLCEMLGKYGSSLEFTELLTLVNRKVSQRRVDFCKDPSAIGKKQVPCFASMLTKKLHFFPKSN
ALR inh: human ALR oxidase inhibition via reduced H2O2 | purified ALR, DTT oxidation, H2O2 HRP-luminol luminescence | AID 485317 | inhibition, % (test concentration not listed) | hit rate 3.8% among 290,000;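 active = mean replicate inhibition above about 79%, with every replicate also reaching it, limit read from the data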
Target sequence (P55789 whole entry, looked up): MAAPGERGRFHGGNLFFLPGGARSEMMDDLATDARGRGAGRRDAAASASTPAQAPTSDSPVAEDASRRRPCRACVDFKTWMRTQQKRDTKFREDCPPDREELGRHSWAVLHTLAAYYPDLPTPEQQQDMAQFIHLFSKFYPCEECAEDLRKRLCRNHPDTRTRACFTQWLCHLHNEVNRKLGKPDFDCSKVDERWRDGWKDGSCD
NSD2 inh: NSD2 (human) methyltransferase inhibition. NSD2 peptide methylation, AlphaScreen, 120 min. inhibition, % at 12.5 µM. hit rate 0.54% among 310,000. AID 743445; in the data active = inhibition above about 50%
HIV Env fusion: HIV envelope-mediated fusion inhibition. HeLa-JRFL Env/CEM21 cell fusion, luciferase. inhibition, % at 12.3 µM. hit rate 1.1% among 360,000;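 active = mean replicate inhibition score of at least 50 and every replicate individually at or above 50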;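 note: 0% = plate neutral controls and 100% = maraviroc near 300 nM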
PglD inh: blocks C. jejuni PglD acetyltransferase activity; purified PglD enzyme, DTNB colorimetric CoA detection; inhibition, % at 12.5 µM; hit rate 0.098% among 360,000; AID 602405; in the data active = inhibition above about 16%, passing the limit was not always enough
* marks the source's active call; other numbers are inactive results; . = not tested or not shown; [ ] = remark or other dose. A selection: hits, their analogues and other compounds. The true share with any hit is near 4.1%.

SMILES | F508del corr | Casp6 inh | ALR inh | NSD2 inh | HIV Env fusion | PglD inh
O=C(N[C@H]1CC[C@@H](CCNS(=O)(=O)c2ccc(Cl)cc2)O[C@@H]1CO)c1cccnc1 | -2.5 | 0.2 | . | . | -16.2[16.7 µM] | 2.2
C[C@@H]1CN([C@H](C)CO)C(=O)c2cc(NC(=O)c3ccncc3)ccc2O[C@@H](C)CCCCO[C@H]1CN(C)C(=O)Nc1cccc2ccccc12 | 3.3 | -0.2 | . | . | 11.0[16.7 µM] | -1.2
O=C(CN1CCOCC1)NNc1c2ccccc2nc2ccccc12 | -0.7 | -0.6 | 98.4* | -0.4 | -13.8 | .
COc1ccc(O)c(C(=O)c2cnc3c(c2)CN(C)C(=O)N3)c1 | 1.0 | 1.4 | 14.4 | 0.7 | -36.9 | .
COc1cc(/C=N/Nc2nn3cnnc3c3ccccc23)ccc1O | . | . | 3.6 | -3.2 | -38.6 | 3.0
CCCc1cc(=O)[nH]c(SCc2ccccc2Cl)n1 | . | . | 98.7* | 0.5 | -13.0 | -6.6
COc1ccc(S(=O)(=O)Nc2ccc3c(c2)C(=O)N([C@H](C)CO)C[C@H](C)[C@@H](CN(C)C(=O)Nc2ccc(F)cc2)OCCCC[C@@H](C)O3)cc1 | -3.0 | -2.0 | . | . | -20.0[16.7 µM] | 1.3
COc1cc(C)c(N)cc1C(C)C | . | . | 98.3* | 3.3 | . | 5.8
c1ccc2c(c1)CSc1ccccc1N2 | -0.9 | 0.8 | 98.3* | 39.5 | -10.2 | 0.3
O=C(Nc1cccc(F)c1)N[C@@H]1CC[C@H](CCNS(=O)(=O)c2cccc(Cl)c2)O[C@@H]1CO | 1.9 | -7.0 | . | . | 79.6*[16.7 µM] | -158.8
CCOC(=O)N1CCC(NC(=O)CS(=O)Cc2nc(-c3ccc(CC)cc3)oc2C)CC1 (stereo not given) | . | . | . | -6.3 | . | .
CCCn1c(NCc2cccc(OC)c2O)nc2ccccc21 | . | . | 94.2* | 2.2 | -14.0 | 4.3
COc1ccc(-c2nc(CS(=O)(=O)CC(=O)NC3CCCCCC3)c(C)o2)cc1 | -0.2 | 0.3 | 98.7* | 4.8 | 10.8 | .
Cc1cccc(C)c1NC(=O)C1CCCN1S(=O)(=O)c1cccc2cccnc12 (stereo not given) | . | . | . | -3.7 | . | .
CN(C)c1ccc(/C=C/C(=O)c2ccc3c(c2)OCO3)cc1 | 3.5 | -0.2 | 98.9* | -10.6 | -25.0 | -8.8
COc1ccc(NC(=O)Nc2ccc3c(c2)CC(=O)N([C@H](C)CO)C[C@H](C)[C@@H](CN(C)C(=O)NC2CCCCC2)O3)cc1 | -1.9 | -0.3 | . | . | 5.5[16.7 µM] | -1.6
Cc1ccc(NC(=O)CCCN2C(=O)/C(=C/C=C/c3ccccc3)SC2=S)cc1 | . | . | 6.8 | -2.5 | 4.8 | -7.0
COc1cccc(N(C(=O)CCl)C(C(=O)NCCc2ccccc2)c2cccs2)c1 (stereo not given) | . | . | -0.7 | -5.4 | 65.2* | -3.7
Cc1ccc(Sc2c([N+](=O)[O-])ncn2C)cc1 | . | . | 97.7* | 1.9 | -20.6 | -0.9
CN(C)CCCNC(=O)[C@@H]1[C@@H](CO)[C@@H]2Cn3c(cccc3=O)[C@@H]2N1C(=O)Nc1ccccc1 | -1.4 | 0.4 | . | . | . | -1.2
C[C@@H]1CN([C@H](C)CO)S(=O)(=O)c2ccc(C3=CCCC3)cc2O[C@H]1CN(C)Cc1ccncc1 | 0.6 | 0.0 | . | . | 36.7[16.7 µM] | 0.9
CO[C@@H]1CN(C)C(=O)c2cc(NC(=O)NC(C)C)ccc2OC[C@@H](C)N(S(C)(=O)=O)C[C@@H]1C | -0.3 | 2.1 | . | . | . | .
CC1(C)Cc2c(sc(NC(=O)c3ccco3)c2C(=O)O)CO1 | -0.3 | 37.5* | 9.2 | . | . | 2.6
O=C1NC[C@@H](CCCCN2CCN(CCc3ccc(O)cc3)C(=O)C2=O)N(CCc2ccc(O)cc2)C1=O | 3.5 | 39.7* | . | . | -6.9 | .
Cc1ccc2[nH]c(=O)c(CN(CCc3ccccc3)C(c3nnnn3Cc3ccco3)C(C)C)cc2c1 (stereo not given) | 0.3 | 5.7 | -10.4 | 9.1 | 72.0* | 2.8
SMILES | F508del corr | Casp6 inh | ALR inh | NSD2 inh | HIV Env fusion | PglD inh
O=C(c1cc(-c2ccc(Cl)c(Cl)c2)on1)N1CCOCC1 | 3.0 | -4.7 | -18.8 | 5.2 | -52.3 | 3.0
CCc1cccc(CC)c1NC(=O)C(NS(=O)(=O)c1cccs1)c1ccccc1 (stereo not given) | . | . | -22.4 | -1.7 | -6.5 | -3.6
N#Cc1ccsc1NC(=O)CN1CCN(c2ccc(O)cc2)CC1 | . | . | 99.4* | 1.6 | . | -7.6
CCC(=O)N1CC2(CCN(Cc3cncnc3)CC2)c2c([nH]c3cc(OC)ccc23)[C@@H]1CO | 1.4 | . | . | . | . | .
O=C(Nc1cc(Cl)cc(Cl)c1)c1coc(=O)c(Br)c1 | -3.5 | 70.2* | 13.0 | 1.9 | -7.6 | -5.4
COc1ccc2c3c([nH]c2c1)[C@H](CO)N(C(=O)Nc1c(C)noc1C)CC31CCN(CC2CCCCC2)CC1 | -1.3 | . | . | . | . | .
COc1cc(OC)c2c(-c3cccc(-c4ccc(OC)c(F)c4)c3)cc(=O)oc2c1 | 8.5* | -2.2 | . | . | -82.1 | 3.6
C[C@@H]1CCCCO[C@H](CN(C)C(=O)Nc2ccc(F)cc2)[C@H](C)CN([C@H](C)CO)C(=O)c2cc(NS(=O)(=O)c3ccccc3)ccc2O1 | 1.9 | 1.2 | . | . | 12.8[16.7 µM] | 2.3
CC1=C([N+](=O)[O-])C(c2cccc(Br)c2)C2=C(N1)c1ccccc1C2=O (stereo not given) | . | . | 0.1 | -1.2 | 138.5* | -1.2
O=C(Cc1cccnc1)N[C@H]1CC[C@@H](CCn2cc(Cc3ccccc3)nn2)O[C@@H]1CO | -0.6 | 1.3 | . | . | 2.4[16.7 µM] | 0.1
CC1=Nc2ccccc2/C1=C/c1c(N)n2c(S(=O)(=O)C(C)C)nsc2nc1=O | 2.3 | 2.0 | 97.3* | 2.3 | -28.5 | -23.4
Cc1ccc(NC2CCCN(C(=O)Cc3nonc3C)C2)cc1C (stereo not given) | 0.5 | 1.8 | 99.2* | 3.3 | -2.8 | -3.2
CC(C)NC(=O)Nc1ccc2c(c1)CC(=O)N([C@H](C)CO)C[C@H](C)[C@@H](CN(C)Cc1ccc(C(F)(F)F)cc1)O2 | -2.3 | -0.5 | . | . | . | 2.2
C[C@@H]1CN([C@@H](C)CO)C(=O)c2cc(-c3ccccc3)cnc2O[C@@H]1CN(C)C(=O)Cc1ccccc1 | 0.0 | . | . | . | -2.2[16.7 µM] | .
CN1C(=O)CCS(=O)(=O)C1c1ccc(Cl)c(Cl)c1 (stereo not given) | -6.5 | 57.1* | . | -0.1 | -13.8 | -0.5
Cc1cc(C(=O)Nc2cccc3c2O[C@H](CN(C)S(=O)(=O)c2cn(C)cn2)[C@H](C)CN([C@H](C)CO)C3=O)n(C)n1 | -1.4 | 0.4 | . | . | . | 1.2
COc1ccccc1OCC(=O)NNC(=O)CCCC(=O)NNC(=O)COc1ccccc1OC | 0.2 | 2.4 | 1.2 | -0.9 | 3.0 | 5.5
Cc1ccccc1-c1ccc([C@H]2[C@H](CO)N3C(=O)CN(C(=O)NC4CCCC4)C[C@@H]23)cc1 | 0.3 | 3.6 | . | . | . | .
CCc1cc(-c2n[nH]c(=S)n2N)n(C)n1 | . | . | 95.4* | -3.1 | . | .

Screening results (PubChem)
